The values that follow come from PubChem BioAssay AID651636 (Sanford-Burnham Center for Chemical Genomics, 2012).

The whole screen tested about 360,000 compounds, of which about 3,000 (0.83%) were called active. Cut-off read from the data, not from the text of the source: active = inhibition above about 38%; inactive = the rest. The full list was thinned out, with actives kept by preference.

In this assay the target is G-protein coupled receptor 183 (Homo sapiens) (UniProt P32249). Briefly: blockers of oxysterol-driven EBI2 arrestin signaling – cell-based, luminescence, 7a,25-OHC stimulation, uHTS, primary screen (AID 651636).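 Note: enzyme fragment complementation signal reports receptor beta-arrestin coupling in cells; 0% = agonist plus DMSO wells and 100% = wells without agonist.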 The conditions noted are these: EBI2 beta-arrestin recruitment, 7a,25-OHC stimulated, at 5 µM, hits give high values. For orientation: Arrestin recruitment assays detect the binding of arrestin to an activated receptor.
Sequence of G-protein coupled receptor 183 (Homo sapiens) (P32249 whole entry, looked up, the tested form may be a part): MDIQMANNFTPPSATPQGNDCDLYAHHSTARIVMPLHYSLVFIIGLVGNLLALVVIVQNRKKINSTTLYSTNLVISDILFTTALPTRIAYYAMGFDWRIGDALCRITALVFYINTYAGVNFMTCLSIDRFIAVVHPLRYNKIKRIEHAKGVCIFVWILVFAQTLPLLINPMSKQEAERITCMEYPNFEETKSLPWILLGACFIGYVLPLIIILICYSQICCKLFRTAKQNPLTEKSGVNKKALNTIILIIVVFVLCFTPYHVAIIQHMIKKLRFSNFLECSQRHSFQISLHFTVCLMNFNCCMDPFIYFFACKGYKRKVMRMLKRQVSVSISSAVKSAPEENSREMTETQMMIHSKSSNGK
As to `CC(=O)NC12CC3CC(C1)CC(C(=O)N1CCN(C(=O)c4ccco4)CC1)(C3)C2`, the inhibition – broadly, the change of the read-out against control, counted positive when it falls – was 1.98% (inactive).
Next, `C/C(=N\NC(=O)C1(C)CC1(Br)Br)c1ccc(C)cc1C` (stereo not given): 4.16% (inactive); `O=C1NC(c2ccccc2)Cc2ccncc21` (stereo not given): -15.8% (inactive); `COc1ccc(C(c2nnnn2C2CCCCC2)N2CCN(c3ccccc3F)CC2)cc1` (stereo not given): 31.1% (inactive).
Next, `CCCCn1nnnc1C(c1ccccc1)N1CCN(c2ccccc2OC)CC1` (stereo not given): 1.91% (inactive); `Cc1ccccc1C(CC(=O)c1cccs1)C(C#N)C#N` (stereo not given): -15.3% (inactive); `Cc1ccn2c(=O)c(C(=O)NCCC3=CCCCC3)c(O)nc2c1`: -7.12% (inactive).
With `CC1(C(=O)Nc2ccc3c(c2)OCCO3)CCN1C(=O)Cc1cc(F)ccc1F` (stereo not given), the inhibition was -9.9% (inactive).
Next, `CCOC(=O)N1CCN(S(=O)(=O)c2ccc(Br)cc2)CC1`: 8.56% (inactive).
Take `Cc1cccc(N=C2NC(=O)/C(=C/c3cn(C)c4ccccc34)S2)c1`: the inhibition was 45% (active).
Turning to `CC(C)CCNC(=O)CCNS(=O)(=O)c1ccc(Cl)cc1`, the inhibition is -4.48% (inactive).
As for `Cc1ccc(CN2CC(C(=O)NNC(=O)Cn3ccc(C(F)(F)F)n3)CC2=O)cc1` (stereo not given), the figure is 7.75% (inactive); as for `COc1ccc(-c2c(-c3ccc(OC)cc3O)nc(C)nc2C(F)(F)F)cc1`, 14.5% (inactive).
Next, `O=C(NCCN1CCCC(O)C1)c1cc(COc2c(F)cccc2F)on1` (stereo not given): -9.61% (inactive).
For the compound `COC(=O)c1ccc(CN(c2ccccc2OC)S(=O)(=O)c2cccs2)o1`, the inhibition is 7.2% (inactive).
As for `COc1ccccc1CCNC(=O)C1CCN(C(=O)/C=C/c2ccccc2)CC1`, the figure is 86.2% (active).
As for `Cc1cccc(N2CCN(C(=O)/C=C/c3ccco3)CC2)c1C`, the figure is 33% (inactive); as for `CC(=O)NC(Cc1ccc(F)c(F)c1)C(=O)NC1CCN(C(=O)c2ccc(C)cc2)CC1` (stereo not given), 1.72% (inactive); as for `C=CCOc1c(CNn2cn[nH]c2=S)cccc1OC`, -9.2% (inactive).
As for `CCCCn1nnnc1C(c1cc2ccccc2o1)N(C)Cc1ccc(Cl)c(Cl)c1` (stereo not given), the figure is 15.8% (inactive); as for `CCN1CCN(C(=O)CSc2ccc(C)cc2)CC1`, 70.3% (active); as for `Cc1cccc(C)c1NC(=O)CN1CCN(c2ccc(F)cc2)CC1`, 0.0279% (inactive).
Take `CCC(=C/c1sc2ccc3ccccc3c2[n+]1C)/C=C1\Sc2ccc3ccccc3c2N1C`: the inhibition is 1.97% (inactive).
As for `O=C(Cc1ccc(Cl)cc1)NCc1nc(-c2ccccc2)no1`, the figure is 4.5% (inactive).
As for `CCOc1ccc(C(=O)N(Cc2ccc(N(C)C)cc2)C2CCS(=O)(=O)C2)cc1` (stereo not given), the figure is 7.56% (inactive); as for `Cc1cc(C)cc(N(CC(=O)NCCSCc2ccco2)S(C)(=O)=O)c1`, 3.14% (inactive); as for `COc1ccc(OC)c(Cc2cnc3nc(N)nc(N)c3c2C)c1`, -1.26% (inactive).
Next, `O=C(c1cc2ccccc2o1)N1CCN(c2cccc(C(F)(F)F)c2)CC1`: 36.7% (inactive).
Consider `O=C1C=C(c2cccc(Br)c2)C[C@@H](c2ccc(F)cc2)C1`, for which the inhibition is 36.7% (inactive).
Turning to `O=C(CCCOc1ccccc1)NNC(=O)c1ccc(Cl)cc1`, the inhibition was 17.9% (inactive).
As to `CC(=O)c1c(C)[nH]c(C(=O)OCC(=O)Nc2c(C)n(C)n(-c3ccccc3)c2=O)c1C`, the inhibition is 8.82% (inactive).
As for `CCOc1ccc(C(C)=O)cc1COC(=O)CNC(=O)c1cccs1`, the figure is 4.34% (inactive).
Next, `COc1ccc(OC)c(C(=O)c2coc3ccc(OC)cc23)c1`: 5.5% (inactive); `Cc1ccc([N+](=O)[O-])cc1S(=O)(=O)N1CCCN(C)CC1`: -7.92% (inactive).
Next, `Cc1cc(OCC(=O)N2CCN(c3ncccn3)CC2)ccc1Cl`: 86.6% (active).
Regarding `Cc1nc(-c2ccccc2)sc1C(=O)/C=C/c1ccccc1`, the inhibition was 55.4% (active).
In the case of `Cc1ccc(S(=O)(=O)N2CCN(CC(=O)N/N=C/c3ccc(Br)s3)CC2)cc1`, the inhibition was 66.9% (active).
Next, `CCN(C(=O)CSc1ncnc2sccc12)c1c(N)n(Cc2ccccc2)c(=O)[nH]c1=O`: -7.44% (inactive).
`Cc1cccc(C)c1-n1nnnc1C(CCc1ccccc1)N1CCN(C/C=C/c2ccccc2)CC1` (stereo not given): the inhibition is 39.8% (active).
Next, `Cc1nc2ccc(S(=O)(=O)NCC(=O)O)cc2s1`: -11.4% (inactive); `Cc1ccc(S(=O)(=O)N2[C@@H](Cc3ccccc3)CO[C@H]2CC(=O)OCc2ccccc2)cc1`: 23% (inactive).
On to `COC(=O)[C@H](Cc1ccccc1)NC(=O)[C@@H]1C[C@H]1[C@@H](NC(=O)OCc1ccccc1)c1ccccc1`, for which the inhibition was 16.3% (inactive).
Next, `O=c1[nH]c(CN2CCN(S(=O)(=O)c3ccc4c(c3)OCCO4)CC2)nc2sc3c(c12)CCCC3`: 38.3% (active); `C=CCOC(=O)C1=C[C@@H](c2ccccc2)C[C@@H](OCc2ccc(CO)cc2)O1`: 7.13% (inactive); `Cc1ccc2oc(=O)c3cnn(CC(=O)N4CCN(c5ccccn5)CC4)c3c2c1`: 14.3% (inactive).
As to `CC(=O)c1ccc(OCC(O)CN2CCN(S(=O)(=O)c3cccc(Br)c3)CC2)cc1` (stereo not given), the inhibition is 40.3% (inactive).
As for `Clc1ccc(-c2cc(C3CCNCC3)[nH]n2)c(Cl)c1`, the figure is 0.184% (inactive).
Next, `Cc1cccc(CS(=O)(=O)c2ncc(Cl)c(C(=O)Nc3ccc(F)cc3)n2)c1`: 30.8% (inactive).
Regarding `CCCCc1ccc(NS(=O)(=O)c2cccc(C(=O)N3CCCN(C)CC3)c2)cc1`, the inhibition was -4.46% (inactive).
As for `Cc1nnc(SC(C)C(=O)c2c[nH]c3ccccc23)n1C1CC1` (stereo not given), the figure is -6.27% (inactive).
As for `O=C(c1ccc(Cl)nc1)N1CCN(S(=O)(=O)c2ccc3c(c2)OCCO3)CC1`, the figure is 17.6% (inactive); as for `O=C(/C=C/c1ccccc1[N+](=O)[O-])OCC(=O)N1CCCC1`, -0.221% (inactive); as for `COc1ccc(S(=O)(=O)N2CCCCC2)cc1NC(=O)c1cc([N+](=O)[O-])ccc1N1CCOCC1`, 15.7% (inactive).
Turning to `COc1ccccc1N1CCN(C(=O)c2ccc(NC3=NC4CS(=O)(=O)CC4S3)cc2)CC1` (stereo not given), the inhibition is -5.44% (inactive).
Next, `CC[C@]1(C(=O)OC)[C@H]2C(=O)N(Cc3ccccc3)C(=O)[C@H]2[C@H]2CN=C(SCc3ccc(Cl)cc3)N21`: 19.5% (inactive); `COc1ccc(NC(=O)N2CCC(Cc3ccccc3)CC2)cc1`: 65.5% (active).
As for `CNC(=O)C1CC(=O)N(c2ccc(OCC(=O)Nc3ccccc3C)cc2)C1` (stereo not given), the figure is 2.34% (inactive); as for `Cc1oc2nc(SCC(=O)NCc3cccnc3)nc(N)c2c1C`, -8.34% (inactive); as for `O=S(=O)(Nc1cccc(-n2cnnn2)c1)c1cnc(Cl)c(Cl)c1`, -8.42% (inactive).
Take `CCc1nc2ccc(C(=O)Nc3cc(-c4ccccc4)ccc3OC)cn2c1N(CC)CC(=O)N(C)C`: the inhibition is 17% (inactive).
Next, `c1ccc(C[C@H]2CNCCN2CCC23CC4CC(CC(C4)C2)C3)cc1`: -9.28% (inactive).
Take `O=C(/C=C/c1cccc(C(F)(F)F)c1)N1CCN(c2ccccn2)CC1`: the inhibition is 55% (active).
As for `OC[C@@H]1CN(Cc2ccncc2)C[C@H](n2cnc3c(N4CCN(c5ccccc5)CC4)ncnc32)O1`, the figure is 13.5% (inactive); as for `Cc1ccc2oc(=O)c3cnn(CC(=O)N4CCCCCC4)c3c2c1`, 57.7% (active).
`COc1cc2c(cc1NC(=O)CN1CCN(S(=O)(=O)c3ccc(F)cc3)CC1)oc1ccccc12`: the inhibition was 3.04% (inactive).
Take `CCCn1nc(C(=O)N2CCCc3ccccc32)c2ccccc2c1=O`: the inhibition was 14.1% (inactive).
For `Cn1nnnc1SCC(=O)N1CCN(C(c2ccccc2)c2ccccc2)CC1`, the inhibition was 36.1% (inactive).
For `O=C(NCc1ccc(Cl)cc1)C(=O)NCC1CCCN1S(=O)(=O)c1cccs1` (stereo not given), the inhibition was -11.1% (inactive).
Next, `CC1=NNC(=O)C1Cc1c(Cl)cccc1Cl` (stereo not given): 9.3% (inactive).
Take `CN(C)C(=O)c1cccc(-c2cnc3c(NC=O)cc(-c4ccc(F)cc4)cn23)c1`: the inhibition is 8.37% (inactive).
`Cn1c(N)c(C(=O)COC(=O)C23CC4CC(CC(C4)C2)C3)c(=O)n(C)c1=O`: the inhibition is -6.77% (inactive).
As for `Cc1ccc(OCC(O)CN2CCN(CC(O)COc3ccc(C)cc3Cl)CC2)c(Cl)c1` (stereo not given), the figure is 4.54% (inactive); as for `CCN(CC)S(=O)(=O)c1cccc(C(=O)NCC(=O)OCC(=O)NCc2ccccc2)c1`, -10.4% (inactive).
For the compound `COc1ccccc1N1CCN(C(=O)c2cc(=O)c3cc(C)ccc3o2)CC1`, the inhibition was 93.3% (active).
As to `CCCCC(=O)N(C)c1c(CC)nc2c(OCc3ccc(Cl)cc3Cl)cccn12`, the inhibition was 42.4% (active).
With `CC1CCN(S(=O)(=O)c2ccc(NC(=O)C3CC(=O)N(c4ccccc4)C3)cc2)CC1` (stereo not given), the inhibition was 38% (inactive).
As for `Cc1ccc2c(C)c(C(=O)N3CCN(c4ccncc4)CC3)oc2c1C`, the figure is 1.76% (inactive); as for `Cc1ccc(NC(=O)C2CCC(C(C)(C)C)CC2)cc1S(=O)(=O)N1CCOCC1` (stereo not given), -1.74% (inactive).
As for `O=S(=O)(NCCOc1cccc2cccnc12)c1ccc(F)cc1`, the figure is 0.785% (inactive).
In the case of `CSCCC(NC(=O)COc1ccccc1)C(=O)N1CCN(c2cccc(C(F)(F)F)c2)CC1` (stereo not given), the inhibition was 26.3% (inactive).
Take `CN(C)C(CNC(=O)Cc1ccc([N+](=O)[O-])cc1)c1ccccc1` (stereo not given): the inhibition was -5.83% (inactive).
Next, `CO[C@@H]1CN(C)C(=O)c2cc(NC(=O)C3CC3)ccc2OC[C@H](C)N(C(=O)CN2CCOCC2)C[C@@H]1C`: -1.87% (inactive).
As for `CSCCC(c1nnnn1Cc1ccccc1)N1CCN(C/C=C/c2ccccc2)CC1` (stereo not given), the figure is 19.1% (inactive); as for `CN(CC(=O)Nc1ccc(OC(F)F)cc1)S(=O)(=O)/C=C/c1ccccc1`, 1.52% (inactive); as for `CC1(C)NC(=O)N(CC(=O)Nc2ccc(-c3ccccc3)cc2)C1=O`, -7.07% (inactive).
Next, `COc1cc(/C=C(\C#N)C(=O)Nc2ccc3ccccc3c2)c([N+](=O)[O-])cc1OC`: 49.6% (active).
On to `COc1ccc(CNC(=O)CN(c2ccc(OC)c(Cl)c2)S(=O)(=O)c2ccc(C)cc2)cc1`, for which the inhibition was 42% (active).
As for `Cc1ccc(S(=O)(=O)N2[C@@H](c3cccc4ccccc34)C(C(=O)O)=C[C@H]2C(C)(C)C)cc1`, the figure is -1.04% (inactive); as for `Cc1cc2nc3n(c2cc1C)CC1CC(C(=O)NCCC(C)C)N(C)C31` (stereo not given), 6.24% (inactive); as for `CCCCC[C@H](C)N1C[C@@H](COCc2ccccc2)Oc2cc(N3CC[C@@H](N(C)C)C3)ccc2S1(=O)=O`, 1.65% (inactive).
As for `CC(C)OC(=O)CN1C(=O)C(=O)c2ccccc21`, the figure is 54.2% (active).
Next, `CCCc1[nH]nc2c1C(c1ccc(Br)s1)C(C#N)=C(N)O2` (stereo not given): -18.9% (inactive); `COc1ccc(/C=C/C(=O)NC(=S)N2CCCC(C(N)=O)C2)cc1` (stereo not given): -8.77% (inactive); `CCC1([N+](=O)[O-])COC(c2ccc(C(C)C)cc2)OC1` (stereo not given): -3.46% (inactive).
With `CCC(C(=O)OC)n1cnc2c(oc3ccccc32)c1=O` (stereo not given), the inhibition was 3.69% (inactive).
